Compound activity (PubChem)
Sampled rows, rich in hits. Any-hit rate of the full collection: about 3.7%.
Wnt act – Wnt/beta-catenin pathway activators, primary screen, cell-based, plate reader, single point | 300,000 tested, 1.2% active | activation, % at 9.35 µM | AID 743398, 2014 | Wnt/beta-catenin reporter cell assay, activator; in the data active means activation above about 30%, passing the limit was not always enough; inconclusive means no clear call, values can overlap the other calls;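 further: 0% = neutral control wells and 100% = positive control wells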
MITF TRPM1 HTS – activators of MITF-driven TRPM1 promoter reporter, primary screen, cell-based, SK-MEL-5, luciferase, single point | SK-MEL-5 TRPM1-promoter luciferase, 24 h; % of positive control, neutral wells = 0 | activation, % at 12.5 µM | 300,000 tested, 0.75% active | AID 588334, 2011;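 active means mean activation of at least 80% with every replicate also reaching 80%; inconclusive means mean reaches 80% but some replicate falls short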;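 further: 0% = neutral control wells and 100% = parthenolide positive control wells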
MLL AF4-AF9 inh – inhibitors of AF4 peptide binding to AF9, primary screen, biochemical, AlphaScreen, biotin-AF4 peptide, FLAG-AF9, single point; Protein AF-9 (Homo sapiens), P42568; inhibition, % at 10 µM; 350,000 tested, 0.47% active; AID 651704, 2012;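 active means every replicate reaching a set inhibition limit, whatever the replicate mean, cut at about 25% in these data; inconclusive means mean inhibition reaches that limit but some replicates miss it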;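 further: 0% = plate neutral control median and 100% = total signal loss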
Target sequence (P42568 whole entry, looked up): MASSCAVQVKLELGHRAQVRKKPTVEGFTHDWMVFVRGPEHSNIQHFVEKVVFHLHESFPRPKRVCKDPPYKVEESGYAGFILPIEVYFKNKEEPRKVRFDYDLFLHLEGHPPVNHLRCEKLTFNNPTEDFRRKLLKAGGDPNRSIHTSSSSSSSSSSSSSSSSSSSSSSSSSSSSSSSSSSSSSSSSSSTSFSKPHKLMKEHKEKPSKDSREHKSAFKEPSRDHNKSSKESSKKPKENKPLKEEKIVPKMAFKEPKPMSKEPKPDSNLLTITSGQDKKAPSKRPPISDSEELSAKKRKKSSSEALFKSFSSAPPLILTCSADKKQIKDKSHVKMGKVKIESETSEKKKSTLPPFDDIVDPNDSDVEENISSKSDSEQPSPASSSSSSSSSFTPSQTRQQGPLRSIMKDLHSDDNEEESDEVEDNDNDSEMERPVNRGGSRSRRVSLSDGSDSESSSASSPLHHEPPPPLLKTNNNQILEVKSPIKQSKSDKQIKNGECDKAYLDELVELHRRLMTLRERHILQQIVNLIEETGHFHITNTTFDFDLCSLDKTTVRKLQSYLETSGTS
esBAF inh – Bmi1 luciferase reporter increase in mESCs, primary screen, esBAF inhibitor project, mouse ES cells, Bmi1 luciferase knock-in, single point. 24 h; 100% = twice the neutral-well signal. reporter increase, % at 12.5 µM. 350,000 tested, 2% active. AID 602393, 2012; in the data active means activation above about 40%; inconclusive means no clear call, values can overlap the other calls;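 further: 0% = median of the plate's neutral control wells and 100% = double that signal; a rise in the Bmi1 reporter signal indicates esBAF inhibition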
rRNA inh HTS – reduced GFP signal of wild-type E. coli, primary screen, bacterial rRNA inhibitor project, GFP/RFP fluorescence, OD600, single point; E. coli WT GFP vs humanized-ribosome RFP mutants, 24 h; active compounds read low; DMSO median 0, no signal -100; GFP signal change (wild-type ribosome), % (concentration not given with the values); 350,000 tested, 1.6% active; AID 720706, 2013;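 active means significant combined selectivity score with lowered wild-type GFP, culture density cut under 30%, mutant RFP and density less affected; inactive means any of these conditions unmet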
The depositor's hits bear a star; ? = inconclusive; · = no result given.

SMILES	Wnt act	MITF TRPM1 HTS	MLL AF4-AF9 inh	esBAF inh	rRNA inh HTS
O=C(Nc1ccc2c(c1)OCCO2)C1CCCN(S(=O)(=O)c2cccs2)C1 (configuration not stated)	·	-8	·	48*	·
CC(C)NC(=O)N1CC[C@@H]2[C@@H](CO)N(C)c3ccc(-c4ccc(F)cc4)cc3[C@@H]21	·	·	15	3	-8
CCOc1ccc(S(=O)(=O)Nc2ccc(C(=O)NN)cc2)cc1	53*	-1	-2	1	-2
N#Cc1cc(C(=O)c2cc(Br)ccc2O)cn(Cc2ccccc2)c1=O	-1	-13	-1	·	-6
O=C(NCC1CC1)[C@@H]1[C@@H](CO)[C@@H]2Cn3c(cccc3=O)[C@H]1N2C(=O)c1ccc(F)cc1	·	·	-1	0	1
CC1(c2ccc(OCC#N)cc2)C=C(c2ccc(OCC#N)cc2)n2nc(C(F)(F)F)nc2N1 (configuration not stated)	-19	-6	-1	·	-27*
COc1ccc(CC(=O)N(C)CC(=O)Nc2ccccc2Cl)cc1S(=O)(=O)N1CCOCC1	-2	-3	9	-3	·
C[C@@H]1CN([C@@H](C)CO)C(=O)c2cc(C#Cc3cccnc3)cnc2O[C@H]1CN(C)Cc1cccnc1	·	·	-3	7	-1
Nc1nc(N)c(N=O)c(OCC2CCCCC2)n1	0	-13	2	42*	-15
Cc1cc(C(=O)Nc2ccccc2C(=O)O)oc1C	0	-2	2	2	-9
O=C(CN1CCN(CC(=O)Nc2ccccc2Cl)CC1)Nc1ccc2c(c1)OCCO2	·	5	·	0	·
C=CCOc1ccc(CN(C)CC(=O)Nc2ccccc2[N+](=O)[O-])cc1	-1	-13	7	-10	-24*
O=C(N/N=C/c1cnc(N2CCCCC2)s1)c1ccc(C(F)(F)F)cc1	-1	6	3	·	16
O=C(CSc1nncs1)NC(=O)Nc1ccc2c(c1)OCCO2	37*	57	-18	26	-2
Cc1cccc(S(=O)(=O)NC(=O)C2(C)CCN2C(=O)c2ccccc2CCc2ccccc2)c1 (configuration not stated)	-7	·	0	-1	-50*
O=C1/C(=C/c2ccc(O)cc2)SC(=S)N1CC1CCCO1 (configuration not stated)	-3	16	-22	·	-24*
O=C(CN1C(=O)S/C(=C\c2cccc(Cl)c2)C1=O)NCCCn1ccnc1	0	17	-5	3	-8
CCc1nc(NC(C)(C)C)c2cnn(-c3ccccc3)c2n1	27	?	1	74*	7
Cc1cc(NC(=O)CSc2ncc(CO)n2Cc2ccc(F)cc2)no1	-1	11	-1	-2	8
Cc1nc2ccc(N=NC3=C(O)CC(C)(C)CC3=O)cc2s1	18	43	·	49*	·
NC(=O)CSc1nc2cccnc2n1-c1ccc(F)cc1	0	·	0	-4	1
CCCN1C(=O)/C(=C2\SC(N3CCCCC3)=NC2=O)c2ccccc21	12	79	·	74*	·
CC(C1CCN(Cc2nc(C3CC3)no2)CC1)N1CCOCC1 (configuration not stated)	1	-3	2	-10	14
CC(C)CNc1ncnc2c1ncn2[C@H]1CN(CCc2ccccc2)C[C@@H](CO)O1	-4	·	-1	-1	1
Cc1cc(C(=O)COC(=O)c2ccc(NC(=O)CC#N)cc2)c(C)n1CC(F)(F)F	1	·	4	62*	3
SMILES	Wnt act	MITF TRPM1 HTS	MLL AF4-AF9 inh	esBAF inh	rRNA inh HTS
c1ccc(OCCCn2nnc(-c3cccnc3)n2)cc1	0	0	1	4	-9
C=CCc1cccc2cc(C(=O)N3CCN(C(=O)c4ccco4)CC3)c(=O)oc12	·	-2	·	-1	2
COc1ccccc1-c1c(-c2ccc(O)cc2O)n[nH]c1C(F)(F)F	-4	-16	-10	-11	-15
Cc1ccc(OCc2cc(C(=O)N3CCC(c4ccccc4Cl)C3)no2)cc1C (configuration not stated)	29	50	-1	57*	3
Cc1ccnc(NC(c2ccccc2)c2ccc3cccnc3c2O)c1 (configuration not stated)	5	-31	29*	2	-58
Cc1ccc(-n2nc(C(=O)O)cc2-c2ccccc2)cc1	-4	-11	·	-4	·
N#Cc1ccc(-c2ccc([C@H]3[C@H]4CN(C(=O)Cc5ccccc5)CC(=O)N4[C@H]3CO)cc2)cc1	·	·	-1	·	-3
COc1ccccc1-c1ccccc1[C@H]1[C@@H](C#N)N(C(=O)CN(C)C)[C@H]1CO	·	·	-1	·	4
Cc1ccccc1NC(=O)C1Cc2ccccc2CN1C(=O)c1ccco1 (configuration not stated)	10	30	-7	55*	-1
O=C(c1ccccc1)c1c(O)nc(-c2ccccc2)n(-c2ccccc2)c1=O	-1	2	4	·	-25*
c1ccc2c3c([nH]c2c1)CCNC3	-1	-12	25*	2	9
CC(=O)c1cnc2c(-c3ccc(Cl)cc3)cnn2c1C	·	73	·	75*	·
CC1CCc2c(sc(/N=C/N(C)C)c2C#N)C1 (configuration not stated)	39*	55	8	·	-27
COc1ccc(CN(C)CCCn2cnc3c(OCc4ccccc4)ncnc32)cc1OC	-2	-7	-2	9	8
COc1ccc(NC(=O)Nc2ccc3c(c2)C(=O)N([C@@H](C)CO)C[C@H](C)[C@@H](CN(C)CC2CC2)OCCCC[C@H](C)O3)cc1	·	·	22	-8	1
Cc1ccc(CONC(=O)c2ccc(C)cc2)cc1	38*	95*	0	44*	4
COc1cc(/C=N\Nc2nc3ccccc3o2)cc(OC)c1OC	?	70	·	51*	·
CCOc1cc(/C=N/NC(=O)C(=O)NCc2cccnc2)ccc1O	-1	-1	-3	-9	14
O=C(Nc1ccc(C(F)(F)F)cc1)N[C@@H]1C=C[C@H](CC(=O)N2CCCCC2)O[C@@H]1CO	·	·	-8	·	-5
COc1ccc(CN=C2Nc3ccccc3CS2)cc1	·	·	·	61*	-4
Cc1ccc(C)n1-c1ccc(C(=O)Nc2ccccc2)cc1	102*	44	-15	·	-4
O=C(CSCc1c(F)cccc1F)Nc1ccccc1	8	·	-1	51*	12
O=C(Nc1ccccc1)N1CC(=O)N2[C@H](CO)[C@@H](c3ccc(C#CC4CCCCC4)cc3)[C@H]2C1	·	·	6	·	1
O=C(CSc1nc2ccccc2c(=O)n1CC1CCCO1)NCC1CCCO1 (configuration not stated)	-1	3	·	-3	2
C#CCOCCOCCOCCNc1nc(N2CCN(C(=O)C([C@@H](C)O)n3cc([C@@H](N)CCCCN)nn3)CC2)nc(N2CCN(C(=O)[C@H](CCCCN)n3cc([C@@H](N)[C@H](C)CC)nn3)CC2)n1 (some centres not stated)	-1	3	59*	-6	11
O=C(Cc1ccccc1)N1CCCC(c2nc(-c3ccc(S(=O)(=O)N4CCCC4)cc3)no2)C1 (configuration not stated)	-6	-14	-17	7	-26*
COc1ccccc1OCC(=O)Nc1ccc(Cl)cc1	19	52	·	18	·
